# Data: PubChem BioAssay (EPA / NIEHS)
# Active and inactive are the calls of the source. How the source made its calls: active means hit-call score of the fitted dose curve at least 0.9, where 1 is the maximum; inactive means score below 0.9.
# Target: Hepatocyte nuclear factor 6 (Homo sapiens) (UniProt Q9UBC0)
# Experiment: ATG_HNF6_CIS: Attagene CIS-FACTORIAL HepG2 Assay for human Hepatocyte Nuclear Factor 6 (HNF6) (AID 2282952)
# Details: HepG2 Attagene cis-factorial HNF6 reporter transcription; actives raise or lower the signal
# Method: ATG_CIS is a cell-based, multiplexed-readout assay that uses HepG2, a human liver cell line, with measurements taken at 24 hours after chemical dosing in a 24-well plate.ATG_HNF6_CIS is one of 52 assay component(s) measured or calculated from the ATG_CIS assay. It is designed to make measurements of mRNA induction, a form of inducible reporter, as detected with fluorescence intensity signals by Reverse transcription polymerase chain reaction (RT-PCR) and Capillary electrophoresis technology.Data from the assay component ATG_HNF6_CIS was analyzed into 1 assay endpoint. This assay endpoint, ATG_HNF6_CIS, was analyzed with bidirectional fitting relative to DMSO as the negative control and baseline of activity. Using a type of inducible reporter, measures of mRNA for gain or loss-of-signal activity can be used to understand the reporter gene at the transcription factor-level as they relate to the gene ONECUT1. Furthermore, this assay endpoint can be referred to as a primary readout, because this assay has produced multiple assay endpoints where this one serves a reporter gene function. To generalize the intended target to other relatable targets, this assay endpoint is annotated to the dna binding intended target family, where the subfamily is homeobox protein.
# Human liver HepG2 cells are transiently transfected with multiple reporter transcription units (MRTUs) in 6-well plates using FuGene 6 reagent (Roche; 3 ml FuGene/1 mg DNA). The MRTU constructs are regulated by a cis-regulating element (promoter). […] A major difference between the CIS and TRANS system is that in CIS activities of endogenous TFs are measured, whereas the TRANS assay evaluates changes in activities of exogenous, chimeric NR-Gal4 proteins. […] At the end of 24 hour incubation, total RNA was isolated using TriZol reagent (Invitrogen). The isolated RNA is then reverse-transcribed using oligo(dT) primer and Mo-MLV reverse transcriptase (Invitrogen) with DNAse I (Ambion) treatment for 30 min. The one-tenth of the produced cDNA was amplified by PCR using Taq DNA polymerase (Invitrogen) and two reporter sequence-specific primers. The PCR products were fluorescently labeled by primer extension with 6-arboxyfluorescein (6-FAM) 5'-labeled reporter sequence-specific primer (2 min at 95 C, 20 s at 68 C and 10 min at 72 C) and these products were digested with 5U of HpaI (New England Biolabs) for 2h at 37 C. The fragments were purified using Qiaquick PCR columns (Qiagen), analyzed on an ABI 3130xL genetic analyzer (Applied Biosystems) with peak positions identified by using a set of X-rhodamine (ROX)-labeled MapMarker1000 molecular weight standards (BioVentures). The raw capillary electrophoresis data was processed using Attagraph software (Attagene).
# Sequence of Hepatocyte nuclear factor 6 (Homo sapiens) (Q9UBC0 whole entry, looked up): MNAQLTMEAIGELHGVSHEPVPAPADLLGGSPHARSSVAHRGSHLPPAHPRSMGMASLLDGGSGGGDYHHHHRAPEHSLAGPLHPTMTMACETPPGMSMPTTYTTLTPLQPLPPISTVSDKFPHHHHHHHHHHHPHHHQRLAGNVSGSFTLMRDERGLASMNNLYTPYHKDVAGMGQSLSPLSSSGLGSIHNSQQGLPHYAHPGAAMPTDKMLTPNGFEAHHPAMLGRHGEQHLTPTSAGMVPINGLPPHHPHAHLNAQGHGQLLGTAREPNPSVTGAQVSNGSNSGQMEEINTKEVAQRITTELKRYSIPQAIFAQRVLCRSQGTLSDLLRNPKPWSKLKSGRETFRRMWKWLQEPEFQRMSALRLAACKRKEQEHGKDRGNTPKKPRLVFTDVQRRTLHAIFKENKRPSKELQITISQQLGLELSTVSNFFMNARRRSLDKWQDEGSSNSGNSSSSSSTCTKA
row,SMILES,outcome
1,O=C(CC(C(=O)OC1CCCCC1)S(=O)(=O)O)OC1CCCCC1 (stereo not given),inactive
2,CC[N+](CC)(CC(=O)Nc1c(C)cccc1C)Cc1ccccc1,inactive
3,CN1CCCC1,inactive
4,O=C(O)c1nc(Cl)c(Cl)c(Cl)c1Cl,inactive
5,CCCCCC1CCCC(=O)O1 (stereo not given),inactive
6,CC(O)(P(=O)(O)O)P(=O)(O)O,inactive
7,NC(=O)c1ccc(N)cc1,inactive
8,CN(C)N=Nc1ccccc1,inactive
9,O=C(OCc1ccccc1)c1ccccc1,inactive
10,c1cc(N(CC2CO2)CC2CO2)ccc1Cc1ccc(N(CC2CO2)CC2CO2)cc1 (stereo not given),inactive
11,CC/C=C\CC/C=C/C(OCC)OCC,inactive
12,O=C1NC(=O)C2CC=CCC12 (stereo not given),inactive
13,CCC(C)=NO,inactive
14,O=[N+]([O-])c1ccc2nc[nH]c2c1,inactive
15,O=[N+]([O-])c1ccccc1C(F)(F)F,inactive
16,CCC(=O)OCc1ccc(OC)cc1,inactive
17,Nc1nnc(-c2ccc([N+](=O)[O-])o2)o1,inactive
18,C=CC(C)(CCC=C(C)C)OC(=O)c1ccccc1 (stereo not given),inactive
19,CCCc1c(OCCCCc2nn[nH]n2)ccc(C(C)=O)c1O,inactive
20,CCCCn1cc[n+](C)c1,inactive

row,SMILES,outcome
1,NC(=O)c1ccc([N+](=O)[O-])cc1Cl,inactive
2,CC=CC(=O)O,inactive
3,OCCc1ccccn1,inactive
4,CC1=C(CC(=O)O)c2cc(F)ccc2/C1=C\c1ccc(S(C)=O)cc1 (stereo not given),inactive
5,OCCN(CCO)c1cccc(Cl)c1,inactive
6,O=C(O)/C=C\C(=O)O,inactive
7,CCCCCCCC#N,inactive
8,COC(OC)C(C)c1ccccc1 (stereo not given),inactive
9,CC/C=C\CCO,inactive
10,Cc1ccccc1S(N)(=O)=O,inactive
11,CN(C)CCCN1c2ccccc2CCc2ccc(Cl)cc21,inactive
12,Sc1nc2ccccc2s1,inactive
13,c1ccc2c(c1)Oc1ccccc1S2,inactive
14,CC(C)CC(=O)CC(C)C,inactive
15,CC/C=C/CCO,inactive
16,CCCCCCOC(=O)CCCCCCCC(=O)OCCCCCC,inactive
17,COc1ccccc1OCC(O)CO (stereo not given),inactive
18,Cc1ccccc1S(=O)(=O)O,inactive
19,CC[N+](CC)(CC(=O)Nc1c(C)cccc1C)Cc1ccccc1 (tested in a mixture with another compound),inactive
20,Cc1cc(C)c(S(=O)(=O)O)cc1N=Nc1cc(S(=O)(=O)O)c2ccccc2c1O,inactive
